Out of some 190,000 compounds screened, about 10 (0.005%) were called active.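 Rule for the calls: active = activation factor of 2 or more at 20 µM, relative to plate controls; inactive = the rest.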 Not all results are given here.
target: Mannose-6-phosphate isomerase (Homo sapiens) (UniProt P34949); assay: activators of human PMI, primary screen, biochemical, fluorescence intensity, near-Km mannose 6-phosphate (AID 1214); conditions: purified human PMI, coupled resazurin fluorescence, 20 min; at 20 µM; active compounds read high; 1 = vehicle control, 0 substrate-free wells
Sequence (P34949 whole entry, looked up): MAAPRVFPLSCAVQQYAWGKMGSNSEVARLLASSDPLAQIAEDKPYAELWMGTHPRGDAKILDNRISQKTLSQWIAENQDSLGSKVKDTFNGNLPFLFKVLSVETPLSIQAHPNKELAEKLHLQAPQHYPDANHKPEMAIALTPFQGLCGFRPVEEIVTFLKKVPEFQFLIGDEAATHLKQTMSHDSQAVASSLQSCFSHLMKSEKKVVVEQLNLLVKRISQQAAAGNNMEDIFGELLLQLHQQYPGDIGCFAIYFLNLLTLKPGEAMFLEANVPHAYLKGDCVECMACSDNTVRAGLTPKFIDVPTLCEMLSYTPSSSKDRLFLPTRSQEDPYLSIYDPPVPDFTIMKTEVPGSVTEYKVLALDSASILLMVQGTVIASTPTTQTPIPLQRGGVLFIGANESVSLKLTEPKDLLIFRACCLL

Compound	activation factor
CC(C)CCN1CCN(C/C=C/c2ccco2)CC1CCO (configuration not stated)	0.8 (inactive)
CCOC(=O)c1ccc(NNC(C)=O)c([N+](=O)[O-])c1	0.9 (inactive)
CC(=O)c1ccc(NC(=S)N(Cc2ccccc2)C(C)C2CC2)cc1 (configuration not stated)	0.8 (inactive)
O=C(CN1CCCC1)N1CCN(c2ccccc2)CC1	0.8 (inactive)
O=C(CC1C(=O)NCCN1Cc1ccc(-c2ccccc2)cc1)NCc1ccncc1 (configuration not stated)	1 (inactive)
CCOc1ccc(-n2c(SCC(=O)NC3CCS(=O)(=O)C3)nnc2-c2cccnc2)cc1 (configuration not stated)	1 (inactive)
O=C(Nc1ccc(N2CCOCC2)cc1)c1ccc2c(c1)OCO2	0.9 (inactive)
CCC1CCCCN1C(=O)CSc1nc(C)cc(C)n1 (configuration not stated)	1 (inactive)
CCCOC(=O)c1ccc(N2C(=O)c3ccccc3C2=O)cc1	1 (inactive)
O=C(CSc1ccc([N+](=O)[O-])cn1)Nc1ccc(N2CCOCC2)c(Cl)c1	1 (inactive)
COc1ccc(-c2cc(C(=O)NCCCn3ccnc3)no2)cc1	1 (inactive)
Cc1cccc(C)c1NC(=S)N(Cc1cccnc1)Cc1ccccc1Cl	0.9 (inactive)
COc1ccc(/C=C/CN2CCCC(C(=O)c3cc(F)ccc3F)C2)cc1 (configuration not stated)	1 (inactive)
O=c1c2sccc2nc(SCc2cc(=O)n3ccccc3n2)n1-c1ccc(Br)cc1	0.9 (inactive)
O=C1CS(=O)CN1c1ccc(Oc2ccccc2)cc1 (configuration not stated)	1 (inactive)
CC(=C/c1ccccc1)/C=N/NC(=O)c1cc(C)oc1C	0.9 (inactive)
CN1C(=O)C(CC(=O)Nc2ccccc2)S/C1=N/c1nccs1 (configuration not stated)	1 (inactive)
CC(/C=C/C1(O)C(C)CC(=O)CC1(C)C)OC1OC(CO)C(O)C(O)C1O (configuration not stated)	0.9 (inactive)
CCN(C(=O)COC(=O)c1ccc(COc2ccc3c(C)cc(=O)oc3c2)cc1)C1CCS(=O)(=O)C1 (configuration not stated)	1 (inactive)
CCOC(=O)c1cc2c(=O)n3ccccc3nc2n(CC(C)C)c1=NC(=O)c1c(-c2c(F)cccc2Cl)noc1C	1 (inactive)
CCOc1ccc2nc(NCCNC(=O)C(C)(C)C)c(C)cc2c1	1 (inactive)
Cc1cccc(N(C(=O)Cc2cccs2)C(C(=O)NCc2ccco2)c2ccncc2)c1 (configuration not stated)	0.9 (inactive)
COc1ccc(Cl)cc1NC(=O)NC(C)C(C)(C)C (configuration not stated)	0.9 (inactive)
CC(C)CCN1CCN(Cc2cn[nH]c2C2CCCCC2)CC1CCO (configuration not stated)	1 (inactive)
Cc1cccc(NC(=O)/C=C/c2ccc3c(c2)OCO3)n1	0.9 (inactive)

Compound	activation factor
CC1=CC(=C(C#N)c2nc3ccccc3s2)C=C(C)N1c1ccc(F)cc1F	0.7 (inactive)
COc1cccc(/C=C/C(=O)Nc2ccc3c(c2)OCCO3)c1	1.1 (inactive)
Cc1c(NC(=S)NCc2ccc(F)cc2)cccc1[N+](=O)[O-]	0.8 (inactive)
Cc1ccc(-c2nn(-c3ccccc3)cc2/C=C/C(=O)Nc2cccc(S(N)(=O)=O)c2)cc1	0.9 (inactive)
COc1ccc(NC(=S)N2CCCC(CO)C2)c(OC)c1 (configuration not stated)	1 (inactive)
COC(=O)c1c(C(=O)OC)c(-c2cccc(C)c2)n2c1CS(=O)C2 (configuration not stated)	0.9 (inactive)
CCOC(=O)C1(O)CC(C)=NN1C(=O)c1cccc(Br)c1 (configuration not stated)	1.1 (inactive)
Cc1ccc(-n2cc(CN(C)Cc3nccn3C)c(-c3cccc(C)c3)n2)cc1	0.8 (inactive)
O=C(CCNC(=O)c1ccc([N+](=O)[O-])cc1)Nc1ccccc1N1CCOCC1	1 (inactive)
CCCC(O)(CCC)C(=O)NN(C(=O)CCl)c1cccc(C)c1	1.1 (inactive)
COC(=O)c1cc(NC(=O)CN2CCN(C(C)=O)CC2)cc(C(=O)OC)c1	0.9 (inactive)
C/C(N)=C(/C#N)C(=O)COC(=O)CNS(=O)(=O)c1ccc(C)cc1	1 (inactive)
CCNC(=O)CC1C(=O)N(c2ccc(F)cc2)C(=O)N1CCc1sccc1C (configuration not stated)	1.1 (inactive)
CCOc1ccc(C(C)=O)cc1CSc1nnc(-c2ccncc2)n1CCOC	1.1 (inactive)
CCOCCCNCc1ccc(OCc2ccc(F)cc2)c(OC)c1	0.9 (inactive)
CCCCc1nnc(NC(=O)CSc2nc(N)cc(=O)[nH]2)s1	0.8 (inactive)
O=C(NCCN1C(=O)S/C(=C\c2cccnc2)C1=O)c1cccc(OC(F)F)c1	0.9 (inactive)
O=C1/C(=C\c2cccnc2)CN(Cc2ccccc2)C/C1=C\c1cccnc1	0.9 (inactive)
Cc1nnc(SC(C(=O)Nc2cc(Cl)cc(Cl)c2)c2ccccc2)[nH]c1=O (configuration not stated)	1 (inactive)
CC(C)CC(=O)NC(=S)NNC(=O)c1cccc([N+](=O)[O-])c1	0.9 (inactive)
CC1CCCCN1C(=S)NCc1ccccc1 (configuration not stated)	0.9 (inactive)
CN(C)S(=O)(=O)c1ccc(NC(=O)N2CCOCC2)cc1	1 (inactive)
Cc1cc(C(=O)COC(=O)CNC(=O)c2ccc(F)cc2)c(C)n1Cc1ccco1	0.9 (inactive)
Cc1ccc2nc(-c3cccnc3)c(NC3CCCC3)n2c1	0.9 (inactive)
CC(C)[C@H](NC(=O)c1ccc(F)cc1)C(=O)OCC(=O)NC(=O)c1cccn1C	0.9 (inactive)

Compound	activation factor
CCOC(=O)C1=C(C)OC(N)=C(C#N)C1c1cncc(-c2ccc(F)cc2)c1 (configuration not stated)	1.1 (inactive)
CCC(C)NC(=O)c1nn(C)c(=O)c2ccccc12 (configuration not stated)	1.1 (inactive)
O=C(CN1C(=O)CC(c2ccccc2)S(=O)(=O)c2ccccc21)NC1CCCC1 (configuration not stated)	1.1 (inactive)
N#Cc1ccc(CSc2nnc3ccccn23)cc1	1 (inactive)
Cc1ccnc(SCC(N)=O)n1	1.1 (inactive)
CCC(C)(C)C1CCC(=NNC(=O)c2ccc(Br)o2)CC1 (configuration not stated)	1 (inactive)
CCOC(=O)/C(=N\Nc1ccccc1[N+](=O)[O-])c1csc(Nc2ccccc2)n1	0.9 (inactive)
COC(=O)C(C)N=Cc1ccccc1 (configuration not stated)	0.9 (inactive)
Cc1onc(C(=O)NN)c1C(=O)N1CCN(C(c2ccccc2)c2ccccc2)CC1	0.9 (inactive)
CCOCCCNC(=O)C(NC(=O)Cc1c[nH]c2ccccc12)c1ccc(OC)cc1 (configuration not stated)	0.9 (inactive)
CC/C(O)=C1\C(=O)CC(C)(C)CC1=NCCc1nc2ccccc2[nH]1	1.1 (inactive)
N#Cc1ccccc1NC(=O)c1cccc(COc2ccc(Cl)cc2Cl)c1	0.9 (inactive)
CCCCc1ccc(NC(=S)NCCCN2CCOCC2)cc1	1 (inactive)
COc1cc(CNCCN(C)C)ccc1OCc1c(F)cccc1Cl	1 (inactive)
O=C(CCNC(=O)Cn1ccc2ccccc2c1=O)NCCC1=CCCCC1	1 (inactive)
Cn1c(=O)c2cc(S(=O)(=O)NCCC(=O)Nc3ccc(F)cc3F)ccc2n(C)c1=O	1 (inactive)
Cc1cccc(C)c1NC(=O)C1(N(C(=O)c2ccccn2)c2ccc(O)cc2)CCCCC1	0.9 (inactive)
Cc1ccc(CN2CCN(Cc3ccccc3-c3ccco3)CC2CCO)o1 (configuration not stated)	0.9 (inactive)
CCOCCCNC(=O)C(NC(=O)c1ccccc1O)c1ccccc1 (configuration not stated)	1.1 (inactive)
O=C(Cc1ccccc1)NNC1CC(=O)N(c2ccc(Br)cc2)C1=O (configuration not stated)	0.9 (inactive)
Cc1ccc(-c2ccc(/C=C(\C#N)C(N)=S)o2)c([N+](=O)[O-])c1	1 (inactive)
Cn1cc(C(=O)NCc2ccccc2F)cn1	1 (inactive)
OC1CSc2nc3ccccc3n2C1 (configuration not stated)	0.9 (inactive)
CCN(C(=O)COC(=O)c1cc(NS(=O)(=O)c2ccc(Cl)c([N+](=O)[O-])c2)ccc1O)C1CCCCC1	0.8 (inactive)
COCCCNC(=O)C1CCC(CNS(=O)(=O)c2ccc(OC)cc2)CC1 (configuration not stated)	1 (inactive)

Compound	activation factor
COc1ccc(N2CCN(C(C)=C3C(=O)c4ccccc4C3=O)CC2)cc1	0.9 (inactive)
COc1ccc(OC)c(-n2c(=S)[nH]c3cc(C(=O)N4CCCCC4)ccc3c2=O)c1	1 (inactive)
Cn1c(CNC(=O)c2ccccc2F)nnc1SCc1ccc(F)cc1	1.2 (inactive)
COc1ccc2c(c1)c(=O)c(C(=O)c1ccc(Cl)cc1)cn2CC(=O)Nc1ccc(F)cc1	1 (inactive)
CC(C)NC(=S)Nc1cccc2cnccc12	1 (inactive)
O=C(N/N=C/c1ccc(Cl)cc1)c1nc2ccc([N+](=O)[O-])cc2c(=O)[nH]1	1 (inactive)
CCCNC(=O)OC[C@H]1O[C@H](CCO/N=C/[C@@H](NS(=O)(=O)c2ccc(C)cc2)[C@H](C)/C=C/CC(=O)OC)C=C[C@@H]1Oc1ccc(OC)cc1	0.9 (inactive)
O=C(Nc1nnc(SCc2ccccc2Cl)s1)c1cccc([N+](=O)[O-])c1	0.9 (inactive)
CSc1ccc(CNCCN2CCOCC2)cc1	1.1 (inactive)
CC(C)(C)NC(=O)NC(=O)COC(=O)Cc1c(F)cccc1Cl	1.2 (inactive)
CCCCCC1CCC(c2nnc(SCC(C)=O)o2)CC1 (configuration not stated)	1 (inactive)
Cc1ccccc1OCCC(=O)OCC(=O)NC(C)c1ccccc1 (configuration not stated)	1 (inactive)
O=C(CSc1cccc[n+]1[O-])c1ccc(-c2ccccc2)cc1	1.2 (inactive)
Cc1cc([N+](=O)[O-])nn1CC(=O)Nc1ccc(Cc2ccncc2)cc1	1 (inactive)
COCCNC(=O)C(OC(=O)c1cccs1)c1ccc(F)cc1 (configuration not stated)	1 (inactive)
Cc1ccc(S(=O)(=O)N2CCN(CC(=O)N/N=C/c3ccc(Br)s3)CC2)cc1	0.9 (inactive)
CN(CC(=O)NCCc1ccccn1)S(=O)(=O)c1ccc(Cl)cc1	0.9 (inactive)
CC1=C(C(=O)Nc2cc(C)ccn2)C(c2cnn(C)c2)C2=C(CC(c3ccccc3)CC2=O)N1 (configuration not stated)	1 (inactive)
O=C(Nc1ccc(CSc2ccccc2)cc1)c1ccc(CN2CCOCC2)cc1	1.1 (inactive)
COc1ccc(Cl)cc1NC(=O)C(C)N1CCc2ccccc21 (configuration not stated)	1.1 (inactive)
Cc1ccn(CC(=O)N2N=C(C(F)F)CC2(O)C(F)F)n1 (configuration not stated)	1.1 (inactive)
N#Cc1c(C(F)(F)F)cc(-c2ccc(Cl)cc2)nc1SCC(=O)O	1 (inactive)

Reference: PubChem BioAssay AID1214 (Sanford-Burnham Center for Chemical Genomics, 2008)
